From PubChem BioAssay
A selection: hits, their analogues and other compounds. The true share with any hit is near 5.7%.
KB-V1 cytotox: kills drug-selected multidrug resistant KB-V1 cells. KB-V1 MDR cells viability, CellTiter-Glo, 72 h. Potency, µM (doses to about 46.1 µM), most hits filed as cytotoxic. 400,000 compounds, 3.4% hits. AID 1347076; further: nearly all actives have a fitted effect of over 60% in size
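Potencies derive from concentration-effect curves fitted to normalized luminescence (CellTiter-Glo) of KB-V1 cells treated for 72 h at 37 degrees C in phenol-red-free DMEM containing 10% FBS.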
HT1080NT lethal: kills 2HG-producing HT-1080-NT fibrosarcoma cells; AID 686970; 360,000 compounds, 1.6% hits; Potency, µM (top dose mostly 46.1 µM), actives largely listed as cytotoxic; HT-1080-NT fibrosarcoma viability, CellTiter-Glo ATP luminescence, 48 h;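 further: NT is the 2HG producing partner of a matched IDH1 knockdown line; nearly all actives have a fitted effect of over 55% in size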
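Viability of the 2HG-overproducing fibrosarcoma line after 48 hours of compound exposure at 37 degrees C was determined by luminescence with CellTiter-Glo, and concentration-effect curves were then fitted and categorized.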
KB-3-1 cytotox: KB-3-1 parental cell cytotoxicity; AID 1347075; 400,000 compounds, 1.4% hits; Potency, µM (top dose mostly 46.1 µM), actives largely listed as cytotoxic; KB-3-1 viability, CellTiter-Glo ATP luminescence, 72 h; further: nearly all actives have a fitted effect of over 60% in size
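Multi-concentration cytotoxicity screen in KB-3-1 cells grown in DMEM lacking phenol red with 10% FBS. After 72 h at 37 °C with compound, ATP-dependent luminescence was recorded.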
HT1080 IDH1KD tx: kills HT-1080 cells with IDH1 knockdown; 360,000 compounds, 2% hits; Potency, µM (series often up to 46.1 µM), usual class: cytotoxic; HT-1080 IDH1 knockdown viability, ATP luminescence, 48 h
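Using the IDH1-knockdown HT-1080 line run in the same batch and compound series as the NT line, viability after 48 h at 37 °C was determined by CellTiter-Glo luminescence and expressed as % activity.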
Numbers stand for hits; i = inactive; ? = inconclusive; nt = not tested or not shown; ! = not confirmed by another sample; [ ] = dose if it differs, or a comment. The call rests on the fitted dose curve; in most records, active means well fitted curve in the direction sought with a large enough effect; inconclusive means small, poorly fitted or top-dose-only effect, or another doubt; inactive means no such curve, though single readings can be large; an effect the other way counts as inactive or inconclusive.

SMILES	KB-V1 cytotox	HT1080NT lethal	KB-3-1 cytotox	HT1080 IDH1KD tx
C/C(=N\NC(=O)c1ccccc1O)c1ccc(Br)s1	?	?	i	14.6µM
Cc1cccc(-c2nc(CN3CCCC(C(=O)NC4CCCC4)C3)c(C)o2)c1 (configuration not stated)	9.2µM	?	i	?
CCOC(=O)C1=C[C@@H](C(C)(C)C)N(S(=O)(=O)c2ccc(C)cc2)[C@H]1c1ccccc1	i	?	?	?
Cn1nnnc1SCc1nnc(-c2ccccc2Br)o1	i	i	i	i
CCOC(=O)N1CCN(c2ncc3c(n2)CC(c2ccc(Cl)cc2)CC3=O)CC1 (configuration not stated)	16µM	nt	i	nt
CC(=O)c1ccc(NC(=O)CCc2c(C)nc3c(c2C)c(=O)n(C)c(=O)n3C)cc1	i	nt	i	nt
CC(C)Cn1c2c(c(O)c(C(=O)Nc3nc4ccccc4s3)c1=O)CCCC2	i	i	i	i
Cc1ccc(-c2nc(S(=O)(=O)c3ccc(C)cc3)c(SCC(=O)NC3CCCCC3)o2)cc1	?	nt	i	nt
COc1ccc(CN2[C@@H](CC(=O)O)c3ccc(/C=C/C(=O)O)cc3S2(=O)=O)cc1	i	nt	i	nt
CCN(CC)S(=O)(=O)c1cc(NC(=O)C(=O)c2c(-c3ccccc3)cc3ccccn23)ccc1C	i	i	i	i
CN(C)c1ccc(/C=C2\C=Cc3cc([N+](=O)[O-])ccc32)cc1	i	nt	?	nt
N#CC1=C(N)OC2=C(CCc3ccccc32)C1c1ccccc1 (configuration not stated)	1.5µM	0.92µM	0.58µM	0.58µM
CCNC(=S)Nc1ccc(N(c2ccccc2)C(C)C)cc1	13µM	?	21µM	?
COc1cc(OC)cc(C2=Cc3ccc(OC)cc3C(CC(C)=O)N2c2ccc(C#CC3(N)CCCCC3)cc2)c1 (configuration not stated)	i	16.4µM	?	25.9µM
CCOC(=O)c1c(C)c(C(=O)N(C)C2CCCCC2)c(C)n1C	15µM	i	i	i
COc1cc2c(cc1OC)C(c1cc(Br)ccc1F)N(C(=O)CCl)CC2 (configuration not stated)	i	21µM	?	21µM
O=C(O)C1=CC(=C(c2ccc(O)c(C(=O)O)c2)c2ccc(O)c(C(=O)O)c2)C=CC1=O	nt	i	nt	i
COC(=O)c1ccc(/C=N/N2CCN(Cc3ccccc3)CC2)cc1	i	i	i	i
CCc1ccccc1NS(=O)(=O)c1ccc2[nH]cc(C(=O)NC3CCCC3)c(=O)c2c1	?	?	15µM!	18µM
O=Cc1ccc(N2CCCC2)c([N+](=O)[O-])c1	i	i	i	i
COc1ccccc1-c1cc(NC(C)=O)c2ncc(-c3cccc(C(C)=O)c3)n2c1	i	?	?	?
Cc1cccc2c1NC(=O)C21N2CCCC2C(C(=O)c2ccc3ccccc3c2)C12C(=O)Nc1ccccc12 (configuration not stated)	i	i	?	i
Cc1ccc(Nc2cc(C)nc(-c3ccccc3)n2)cc1	i	i	?	i
CN1CCC2(CC1)Nc1nc(SCc3ccc(Cl)cc3)nn1C1=C2CN(C)CC1	i	26µM	?	21µM
O=C(Cn1c(=O)n(Cc2ccc(C(=O)NCc3ccccc3Cl)cc2)c(=O)c2ccccc21)Nc1ccc(F)c(Cl)c1	i	nt	i	nt
SMILES	KB-V1 cytotox	HT1080NT lethal	KB-3-1 cytotox	HT1080 IDH1KD tx
CCCOc1ccc2oc(=O)c3c(c2c1)CCCN3C(=O)CN1CCCC(C(=O)OCC)C1 (configuration not stated)	12µM	i	i	i
COc1ccc(S(=O)(=O)N2CCCCCC2)cc1C(=O)NCc1cccs1	8.2µM	i	i	i
O=C(C[n+]1cc(Br)cc2ccccc21)c1ccc(O)c(O)c1	i	nt	?	nt
Cc1ccc(-c2cn(-c3cccc(Cl)c3)c(S(=O)(=O)CC(=O)Nc3cccc(C)c3)n2)cc1	?	nt	i	nt
CCN(CC)c1ccc2c(c1)oc(=O)c1c(Cl)cc(=O)oc12	?	?	?	2.6µM
Cn1c(NCC(O)c2ccccc2)nc2c1c(=O)n(Cc1ccc(Cl)c(Cl)c1)c(=O)n2C (configuration not stated)	i	21µM	?	18µM
CC(C)OC(=S)N/C(=N\S(=O)(=O)c1ccccc1)c1ccccc1	i	7.1µM	i	8.9µM
COc1cc(-c2cnc3c(NC=O)cc(-c4ccccc4)cn23)cc(OC)c1OC	i	?	?	?
CCn1c(=O)c(C(C)=O)nc2ccccc21	i	i	i	i
N#Cc1ccccc1NC(=O)COC(=O)/C=C/c1cn(-c2ccccc2)nc1-c1ccc(Cl)cc1	i	i	23µM	i
COc1ccc(-c2ccc(C(=O)NCCN(C)C)c3occc23)c(C)c1	i	29µM	i	18µM
CCN1/C(=C\C=C(C(C)=O)C(C)=O)Sc2ccccc21	i	i	i	i
Cn1c(=O)c2c(nc(NCc3ccccc3)n2CCCc2ccccc2)n(C)c1=O	2.9µM	i	?	i
COc1ccc(CCNC(=O)CSc2nc3c(c(=O)n(C)c(=O)n3C)n2C(C)C)cc1OC	i	i	i	i
